Pf growth 96h – P. falciparum growth inhibition at 96 hour, primary screen for plastid delayed-death inhibitors; 320,000 compounds, 6.9% hits; P. falciparum luciferase reporter growth, 96 h; Potency, µM (top dose mostly 28.7 µM), usual class: inhibitors
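Delayed-death screen, second-generation endpoint: infected erythrocytes, 2% hematocrit, 0.05% parasitemia final; 96 hours at 37 C, 5% CO2; luciferase detection reagent; luminescence decrease equals reduced growth.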
HCV inhibitor – blocks hepatitis C virus. Huh7.5.1 HCVcc-Cre infection, luciferase reporter, 44 h. Potency, µM (top dose mostly 41.8 µM), usual class: inhibitors. 340,000 compounds, 3.4% hits
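Infectious HCVcc-Cre (~0.5 moi) was added to cells just after compound, with cells seeded 4 h earlier at 1,000 per well. Luciferase activity after 44 h culture reported infection; substrate was incubated 15 min at room temperature before reading.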
Pf growth 48h – inhibits P. falciparum growth in the first generation, 48 h. 310,000 compounds, 5.9% hits. Potency, µM (highest dose often 28.7 µM), usual class: inhibitors. P. falciparum luciferase growth in erythrocytes, 48 h
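Cell-based growth assay: transgenic P. falciparum expressing firefly luciferase, cultured in red cells within RPMI 1640 containing 0.5% w/v Albumax, 24 mM bicarbonate and gentamycin. A drop in luciferase activity indicates inhibition.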
AMA1 RON2 block – disrupts binding of P. falciparum AMA1 to RON2; AlphaScreen AMA1-biotinylated RON2 peptide binding; AID 720542; Potency, µM (highest dose often 58.2 µM), hits mostly inhibitors; 360,000 compounds, 0.2% hits; note: nearly all actives have a fitted effect of over 45% in size
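AMA1 (3D7) with his tag at 25 nM final met compounds first, then biotinylated RON2 peptide at 25 nM; detection used donor plus acceptor beads, 10 µg/mL apiece, read by AlphaScreen after 30 min at room temperature.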
Cycloheximide cs – counter-screen hit for Shiga toxin inhibitors, cycloheximide. cell reporter, cycloheximide protein synthesis inhibition counterscreen. max response, %. 300,000 compounds, 12% hits; in the data active = max response mostly above about 13%, no sharp cut-off; inactive = mostly below about 14%; note: read at 38.3 µM for the half of the compounds with a filed dose
Shiga inhibitor – blocks Shiga toxin action in Vero cells. inhibition, % at 38.7 µM. 290,000 compounds, 9.2% hits. Vero cells, Shiga toxin protein synthesis inhibition reporter; in the data active = inhibition mostly above about 28%, no sharp cut-off; inactive = mostly below about 43%
Hits are given with their value; [ ] = remark or other dose. The list is not random: actives were taken first. Their share in the collection is about 21%. Unless noted, calls come from the whole dose curve; as a rule, active = well fitted curve in the direction sought with a large enough effect; inconclusive = small, poorly fitted or top-dose-only effect, or another doubt; inactive = no such curve, though single readings can be large; an effect the other way counts as inactive or inconclusive.

Results for CCCS(=O)(=O)N1CCCC(C(=O)Nc2ccc3c(c2)CCC3)C1 (centres undefined) ?
Pf growth 96h: inactive; HCV inhibitor: inactive; Pf growth 48h: inactive; AMA1 RON2 block: inactive; Cycloheximide cs: inactive; Shiga inhibitor: inactive

How did Cc1cc(Cl)ccc1NC(=O)CCC(=O)N/N=C/c1cccnc1 do in these assays?
Pf growth 96h: inconclusive; HCV inhibitor: inactive; Pf growth 48h: inactive; AMA1 RON2 block: inactive; Cycloheximide cs: inactive; Shiga inhibitor: inactive

How did N#CC1(NC(=O)COC(=O)c2ccccc2SCC(=O)N2CCCC2)CCCCC1 do in these assays?
Pf growth 96h: inconclusive; Pf growth 48h: inactive; AMA1 RON2 block: inactive; Cycloheximide cs: inactive; Shiga inhibitor: inactive

How did CC(C)c1ccc(/C=C/C(=O)N2CCCCCC2)cc1 do in these assays?
Pf growth 96h: inactive; HCV inhibitor: inactive; Pf growth 48h: inactive; AMA1 RON2 block: inactive; Cycloheximide cs: 21; Shiga inhibitor: inactive

How did O=C(Nc1cccc(F)c1)Nc1ccnn1C1CCN(C(=O)c2ccccn2)CC1 do in these assays?
Pf growth 96h: inactive; HCV inhibitor: inactive; Pf growth 48h: inactive; AMA1 RON2 block: inactive; Cycloheximide cs: 23.0; Shiga inhibitor: 42.1

What do the screens show for `O=C(Nc1nnc(SCC(=O)N2CCOCC2)s1)C1CC(=O)N(c2ccc(F)cc2)C1` (centres undefined)?
Pf growth 96h: inconclusive; HCV inhibitor: inactive; Pf growth 48h: inconclusive; AMA1 RON2 block: inactive; Cycloheximide cs: inactive; Shiga inhibitor: inactive

What do the screens show for `Cc1cc2c(cc(C(=O)OC(C(=O)NC3CCCCC3)C(C)C)n2C)o1` (centres undefined)?
Pf growth 96h: inactive; HCV inhibitor: 15.8µM; Pf growth 48h: inconclusive; AMA1 RON2 block: inactive

Results for COc1cccc(C2=Nn3c(nnc3-c3ccccc3C)SC2)c1 ?
Cycloheximide cs: inactive; Shiga inhibitor: inactive

What do the screens show for `C[C@@H]1CN([C@H](C)CO)C(=O)c2c(c3ccccc3n2C)-c2ccccc2CO[C@H]1CN(C)C(=O)NC1CCCCC1`?
AMA1 RON2 block: inactive

How did Cc1cccc(/C=N/NC(=O)NC2CCCCC2)c1 do in these assays?
Pf growth 96h: inconclusive; HCV inhibitor: inconclusive; Pf growth 48h: inactive; AMA1 RON2 block: inactive; Cycloheximide cs: 39; Shiga inhibitor: 69

Results for CC(Sc1ccc(S(=O)(=O)N2CCOCC2)cn1)c1ccccc1Cl (centres undefined) ?
HCV inhibitor: inactive; AMA1 RON2 block: inactive

What do the screens show for `Cc1csc(NC(=O)CSc2ccc([N+](=O)[O-])cn2)n1`?
Pf growth 96h: 12µM; HCV inhibitor: inactive; Pf growth 48h: inactive; AMA1 RON2 block: inactive; Cycloheximide cs: inactive; Shiga inhibitor: inactive

How did COc1nc(-c2ccncc2)nc2ccccc12 do in these assays?
Pf growth 96h: inconclusive; HCV inhibitor: inconclusive; Pf growth 48h: inconclusive; AMA1 RON2 block: inactive; Cycloheximide cs: inactive; Shiga inhibitor: inactive

Results for COC(=O)c1ccc(SCc2cnc(Cl)s2)cc1 ?
Pf growth 96h: inactive; HCV inhibitor: inactive; Pf growth 48h: inactive; AMA1 RON2 block: inactive; Cycloheximide cs: 30; Shiga inhibitor: 130

What do the screens show for `Cc1cccc(C)c1NC(=O)NC1(C(=O)N2CCOCC2)CCCCC1`?
Pf growth 96h: inactive; HCV inhibitor: inactive; Pf growth 48h: inactive; AMA1 RON2 block: inactive; Cycloheximide cs: inactive; Shiga inhibitor: inactive

Results for Cc1n[nH]c(C)c1S(=O)(=O)N1CCCC(C(=O)N2CCN(c3ccc(Cl)cc3)CC2)C1 (centres undefined) ?
Pf growth 96h: inactive; HCV inhibitor: inconclusive; Pf growth 48h: 6.57µM; AMA1 RON2 block: inactive; Cycloheximide cs: inactive; Shiga inhibitor: inactive

What do the screens show for `Fc1cccc(CSc2nc3ncc(Cl)cc3[nH]2)c1`?
Pf growth 96h: inconclusive; HCV inhibitor: inactive; Pf growth 48h: inconclusive; AMA1 RON2 block: inactive; Cycloheximide cs: 19.9; Shiga inhibitor: inactive

How did O=C1C(=C(c2ccccc2)N2CCOCC2)Cc2ccccc21 do in these assays?
AMA1 RON2 block: inactive

Results for Cc1cccc(C(=O)Nc2ccn(C)n2)c1 ?
Pf growth 96h: inactive; HCV inhibitor: inactive; Pf growth 48h: inactive; AMA1 RON2 block: inactive

What do the screens show for `CC(=O)c1ccc(-c2ccc(-c3cc(=O)oc4c(C(C)C)ccc(C)c34)cc2)cc1`?
HCV inhibitor: inactive; AMA1 RON2 block: inactive; Cycloheximide cs: inactive; Shiga inhibitor: inactive

What do the screens show for `COc1ccc(C(=O)Nc2ccc3c(c2)OCCO3)cc1`?
Pf growth 96h: inconclusive; HCV inhibitor: inactive; Pf growth 48h: inactive; AMA1 RON2 block: inactive; Cycloheximide cs: 15; Shiga inhibitor: inactive

How did CCCCn1c(CCc2ccccc2)nc2cc3[nH]c(=O)c(C(C)C)nc3cc21 do in these assays?
Pf growth 96h: 2.6µM; HCV inhibitor: inconclusive; Pf growth 48h: 3.7µM; AMA1 RON2 block: inactive; Cycloheximide cs: inactive; Shiga inhibitor: inactive

How did CCOc1ccc2[nH]c3c(N4CCN(c5ccccn5)CC4)ncnc3c2c1 do in these assays?
Pf growth 96h: inactive; HCV inhibitor: 1µM; Pf growth 48h: inconclusive; AMA1 RON2 block: inactive; Cycloheximide cs: inactive; Shiga inhibitor: inactive

Results for O=C(/C=C/c1ccc(F)cc1)N1CCN(c2ccccn2)CC1 ?
Pf growth 96h: inactive; HCV inhibitor: inactive; Pf growth 48h: inactive; AMA1 RON2 block: inactive; Cycloheximide cs: inactive; Shiga inhibitor: active

What do the screens show for `O=C(Nc1ccc2nc(-c3cccnc3)[nH]c2c1)c1ccco1`?
Pf growth 96h: inconclusive; HCV inhibitor: inactive; Pf growth 48h: inactive; AMA1 RON2 block: inactive; Cycloheximide cs: inactive; Shiga inhibitor: inactive

What do the screens show for `C[C@@H]1CC2OC(=O)[C@@]3(C)C(=O)CC[C@@](C)(C23)[C@@]1(O)CCc1ccoc1` (some centres undefined)?
Pf growth 96h: inactive; HCV inhibitor: inactive; Pf growth 48h: inactive; AMA1 RON2 block: inactive; Cycloheximide cs: 26; Shiga inhibitor: inactive

What do the screens show for `COc1ccc(N2CCN(CCNC(=O)c3ccc4c(c3)[nH]c(=S)n3c5ccccc5nc43)CC2)cc1`?
Pf growth 96h: 10µM; HCV inhibitor: inactive; Pf growth 48h: inconclusive; AMA1 RON2 block: inactive; Cycloheximide cs: inactive; Shiga inhibitor: inactive

How did O=C(O)c1cccc(NS(=O)(=O)c2cc(S(=O)(=O)c3ccc(Cl)cc3)ccc2Cl)c1 do in these assays?
Pf growth 96h: inactive; Pf growth 48h: inactive; AMA1 RON2 block: inactive; Cycloheximide cs: inactive; Shiga inhibitor: inactive

How did Cc1cc(N)n2ncc(-c3cccc(Br)c3)c2n1 do in these assays?
Pf growth 96h: inactive; HCV inhibitor: inconclusive; Pf growth 48h: inactive; AMA1 RON2 block: inactive; Cycloheximide cs: 40.5; Shiga inhibitor: 109.9

How did O=C(Nc1cccc(C(F)(F)F)c1)C1CCCN(c2ncccn2)C1 (centres undefined) do in these assays?
Pf growth 96h: inactive[5.75 µM]; Pf growth 48h: inactive; AMA1 RON2 block: inactive; Cycloheximide cs: inactive; Shiga inhibitor: inactive
